Test results published in the supplement of paper PMC12494721.
Counter-ions that a name gives are not always drawn. A number with no mark means an inactive call.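 The calls were made as follows: for the amine columns active = adjusted P below 0.05 in both replicates with a change the same way and a mean fold change under 0.8 or over 1.25; inactive = the rest.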

What follows are molecules tested on Clostridium sporogenes DSM 1664 (assay: fold change of Tryptamine concentration vs plate DMSO controls (fold change (ratio)); higher = more amine produced, active = hit call of the paper (significant change in both replicates, either direction)). Details: incubation time: 27 h, anaerobic, 37 °C.
Summary of the method: (§1)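 In 80 µL wells, cultures of four gut bacterial strains in mGAM started at OD 0.1 before a 1:1 dilution and grew anaerobically at 37 °C for 27 h. Compounds were added to 20 µM final, except sweeteners at 50 µM final. After extraction of whole cultures with cold acetonitrile/methanol plus 0.1% formic acid and centrifugation, amines were measured by LC–triple-quadrupole MS in dynamic MRM mode against external calibration curves, with within-batch drift correction. Values give fold change over DMSO controls on the same plate, averaged across 2 biological replicates.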

SMILES	fold change of Tryptamine concentration
CCCCc1oc2ccc(NS(C)(=O)=O)cc2c1C(=O)c1ccc(OCCCN(CCCC)CCCC)cc1 [Dronedarone hydrochloride] (20 µM)	0.925
CCN1CCCC(OC(=O)C(c2ccccc2)c2ccccc2)C1 (stereo not given) [Piperidolate hydrochloride] (20 µM)	1.07
C[C@]1(Cn2ccnn2)[C@H](C(=O)O)N2C(=O)C[C@H]2S1(=O)=O [Tazobactam] (20 µM)	0.703 (active)
O=C(CCCN1CCN(c2ccccn2)CC1)c1ccc(F)cc1 [Azaperone] (20 µM)	1.14
CC(=O)Nc1c(I)c(NC(C)=O)c(I)c(C(=O)O)c1I [Diatrizoic acid dihydrate] (20 µM)	0.947
CN[C@@H]1[C@@H](O)[C@@H](O[C@@H]2[C@@H](O)[C@H](O[C@H]3OC(CN)=CC[C@H]3N)[C@@H](N)C[C@H]2N)OC[C@]1(C)O [Sisomicin sulfate] (20 µM)	0.984
CC(CN(C)C)C(C)(O)Cc1ccc(Cl)cc1 (stereo not given) [Clobutinol hydrochloride] (20 µM)	1.02
CC(=O)[C@H]1CC[C@H]2[C@@H]3C[C@H](C)C4=CC(=O)CC[C@]4(C)[C@H]3[C@@H](O)C[C@]12C [Medrysone] (20 µM)	1.03
CC(C(=O)O)c1ccc(-c2ccccc2)c(F)c1 (stereo not given) [Flurbiprofen] (20 µM)	1.02
CCOC(=O)/C=C(C)/C=C/C=C(C)/C=C/c1c(C)cc(OC)c(C)c1C [Etretinate] (20 µM)	1.02
c1ccc2c(CC3=NCCN3)cccc2c1 [Naphazoline hydrochloride] (20 µM)	1.01
CCCCC(=O)N(Cc1ccc(-c2ccccc2-c2nnn[nH]2)cc1)[C@H](C(=O)O)C(C)C [Valsartan] (20 µM)	1.05
COc1ccccc1O [Guaiacol] (20 µM)	1.03
OC[C@H]1O[C@@H](O[C@@H]2[C@@H](CO)OC(O)(CO)[C@H]2O)[C@H](O)[C@@H](O)[C@H]1O (mixture of isomers) [Lactulose] (50 µM)	0.98
CC(C)COC(=O)OCN1C(=O)CN(CCN2CC(=O)N(COC(=O)OCC(C)C)C(=O)C2)CC1=O [Sobuzoxane] (20 µM)	1.03
NS(=O)(=O)c1cc2c(cc1C(F)(F)F)NC(Cc1ccccc1)NS2(=O)=O (stereo not given) [Bendroflumethiazide] (20 µM)	0.993
CCOC(=O)[C@H](CCc1ccccc1)N[C@H]1CCc2ccccc2N(CC(=O)O)C1=O [Benazepril hydrochloride] (20 µM)	1.06
CC(=O)Oc1cc(C(C)C)c(OCCN(C)C)cc1C [Moxisylyte hydrochoride] (20 µM)	0.957
O=C1c2c(O)ccc(O)c2C(=O)c2c(NCCNCCO)ccc(NCCNCCO)c21 [Mitoxantrone dihydrochloride] (20 µM)	1.01
Nc1cccc2c1C(=O)N(C1CCC(=O)NC1=O)C2=O (stereo not given) [Pomalidomide] (20 µM)	1.12
CCCCOc1ccc(C(=O)CCN2CCCCC2)cc1 [Dyclonine hydrochloride] (20 µM)	0.989
OCC(O)CN1CCN(c2ccccc2)CC1 (stereo not given) [Dropropizine] (20 µM)	1.04
CN(C)CCC(c1ccc(Cl)cc1)c1ccccn1 (stereo not given) [Chlorpheniramine maleate] (20 µM)	1.05
CNCC(O)c1ccc(OC(=O)C(C)(C)C)c(OC(=O)C(C)(C)C)c1 (stereo not given) [Dipivefrin hydrochloride] (20 µM)	1.15
CC(=O)O[C@H]1C[C@@]2(C)[C@@H](C[C@@H](O)[C@H]3[C@@]4(C)CC[C@@H](O)[C@@H](C)[C@@H]4CC[C@@]32C)/C1=C(\CCC=C(C)C)C(=O)O [Fusidic acid sodium salt] (20 µM)	0.0208 (active)
CCOc1ccccc1OCC1CNCCO1 (stereo not given) [Viloxazine hydrochloride] (20 µM)	1.03
OC[C@H]1O[C@@H](O[C@H]2[C@H](O)[C@@H](O)[C@H](O)O[C@@H]2CO)[C@H](O)[C@@H](O)[C@H]1O [Lactose] (50 µM)	0.96
CCC(=O)c1ccc(O)cc1 [Paroxypropione] (20 µM)	0.946
CCOc1ccc2ccccc2c1C(=O)N[C@@H]1C(=O)N2[C@@H]1SC(C)(C)[C@@H]2C(=O)O [Nafcillin sodium salt monohydrate] (20 µM)	0.0237 (active)

The molecules below were run on Ruminococcus gnavus DSM 108212 in the same assay as above. Details: incubation time: 27 h, anaerobic, 37 °C.
Summary of the method: as §1

SMILES	fold change of Tryptamine concentration
CCCCCCC[N+](CC)(CC)CCCCc1ccc(Cl)cc1 [Clofilium tosylate] (20 µM)	0.792
N=C(N)NCC1COC2(CCCCC2)O1 (stereo not given) [Guanadrel sulfate] (20 µM)	1.04
CCCC(CCC)C(=O)O[C@H]1C[C@H]2CC[C@@H](C1)[N+]2(C)C [Anisotropine Methylbromide] (20 µM)	1.04
COc1ccc2c(c1)c(CC(=O)OCC(=O)O)c(C)n2C(=O)c1ccc(Cl)cc1 [Acemetacin] (20 µM)	0.964
CN1CCCN=C1/C=C/c1cccc(O)c1 [Oxantel pamoate] (20 µM)	1.06
COc1c(O[C@@H]2O[C@H](CO)[C@@H](O)[C@H](O)[C@H]2O)cc2c(c1OC)-c1ccc(SC)c(=O)cc1[C@@H](NC(C)=O)CC2 [Thiocolchicoside] (20 µM)	1.02
Cc1c(Nc2ncccc2C(=O)O)cccc1C(F)(F)F [Flunixin meglumine] (20 µM)	0.992
C#C[C@]1(OC(C)=O)CC[C@H]2[C@@H]3CCC4=CC(=NO)CC[C@@H]4[C@H]3CC[C@@]21CC (mixture of isomers) [Norgestimate] (20 µM)	0.888
CC12CC3CC(C)(C1)CC(N)(C3)C2 [Memantine hydrochloride] (20 µM)	1.09
CC(CCc1ccccc1)NCC(O)c1ccc(O)c(C(N)=O)c1 (stereo not given) [Labetalol hydrochloride] (20 µM)	0.967
CCCCc1oc2ccc(NS(C)(=O)=O)cc2c1C(=O)c1ccc(OCCCN(CCCC)CCCC)cc1 [Dronedarone hydrochloride] (20 µM)	0.8
CCN1CCCC(OC(=O)C(c2ccccc2)c2ccccc2)C1 (stereo not given) [Piperidolate hydrochloride] (20 µM)	1.01
C[C@]1(Cn2ccnn2)[C@H](C(=O)O)N2C(=O)C[C@H]2S1(=O)=O [Tazobactam] (20 µM)	1.05
O=C(CCCN1CCN(c2ccccn2)CC1)c1ccc(F)cc1 [Azaperone] (20 µM)	0.963
CC(=O)Nc1c(I)c(NC(C)=O)c(I)c(C(=O)O)c1I [Diatrizoic acid dihydrate] (20 µM)	1.05
CN[C@@H]1[C@@H](O)[C@@H](O[C@@H]2[C@@H](O)[C@H](O[C@H]3OC(CN)=CC[C@H]3N)[C@@H](N)C[C@H]2N)OC[C@]1(C)O [Sisomicin sulfate] (20 µM)	1.02

SMILES	fold change of Tryptamine concentration
CC(CN(C)C)C(C)(O)Cc1ccc(Cl)cc1 (stereo not given) [Clobutinol hydrochloride] (20 µM)	0.975
CC(=O)[C@H]1CC[C@H]2[C@@H]3C[C@H](C)C4=CC(=O)CC[C@]4(C)[C@H]3[C@@H](O)C[C@]12C [Medrysone] (20 µM)	1.01
CC(C(=O)O)c1ccc(-c2ccccc2)c(F)c1 (stereo not given) [Flurbiprofen] (20 µM)	0.937
CCOC(=O)/C=C(C)/C=C/C=C(C)/C=C/c1c(C)cc(OC)c(C)c1C [Etretinate] (20 µM)	1.03
c1ccc2c(CC3=NCCN3)cccc2c1 [Naphazoline hydrochloride] (20 µM)	1.01
CCCCC(=O)N(Cc1ccc(-c2ccccc2-c2nnn[nH]2)cc1)[C@H](C(=O)O)C(C)C [Valsartan] (20 µM)	1.07
COc1ccccc1O [Guaiacol] (20 µM)	1.05
OC[C@H]1O[C@@H](O[C@@H]2[C@@H](CO)OC(O)(CO)[C@H]2O)[C@H](O)[C@@H](O)[C@H]1O (mixture of isomers) [Lactulose] (50 µM)	1
CC(C)COC(=O)OCN1C(=O)CN(CCN2CC(=O)N(COC(=O)OCC(C)C)C(=O)C2)CC1=O [Sobuzoxane] (20 µM)	1.03
NS(=O)(=O)c1cc2c(cc1C(F)(F)F)NC(Cc1ccccc1)NS2(=O)=O (stereo not given) [Bendroflumethiazide] (20 µM)	0.993
CCOC(=O)[C@H](CCc1ccccc1)N[C@H]1CCc2ccccc2N(CC(=O)O)C1=O [Benazepril hydrochloride] (20 µM)	1.02
CC(=O)Oc1cc(C(C)C)c(OCCN(C)C)cc1C [Moxisylyte hydrochoride] (20 µM)	1.04
O=C1c2c(O)ccc(O)c2C(=O)c2c(NCCNCCO)ccc(NCCNCCO)c21 [Mitoxantrone dihydrochloride] (20 µM)	0.978
Nc1cccc2c1C(=O)N(C1CCC(=O)NC1=O)C2=O (stereo not given) [Pomalidomide] (20 µM)	1.03
CCCCOc1ccc(C(=O)CCN2CCCCC2)cc1 [Dyclonine hydrochloride] (20 µM)	0.947
